# Most compounds without a hit are left out; they make up all but 7.9% or so of the library.
# KB-3-1 cytotox: qHTS assay for MDR1-selective chemotherapeutics: Primary screen using the parental adenocarcinoma cell KB-3-1; KB-3-1 viability, CellTiter-Glo ATP luminescence, 72 h; 400,000 compounds, 1.4% hits; Potency, µM (highest dose often 46.1 µM), usual class: cytotoxic; also: % is scaled to controls: 0 for no effect and ±100 for the full control effect; nearly all actives have a fitted effect of over 60% in size
#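 Parental KB-3-1 adenocarcinoma cells in phenol-red-free DMEM with 10% FBS were pin-treated with compounds at several concentrations, incubated 72 h at 37 °C, and viability read by CellTiter-Glo luminescence; concentration-effect curves were fitted after normalization.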
# SW480 rereplic: A quantitative high throughput screen for small molecules that induce DNA re-replication in SW480 colon adenocarcinoma cells; SW480 DNA re-replication, Hoechst DNA content imaging, 48 h; Potency, µM (highest dose often 46.1 µM), without a hit: at the top dose re-replication activation, hits mostly activators; 340,000 compounds, 1.8% hits; AID 624297, 2012; also: % of control where 0% means no effect; nearly all actives have a fitted effect of over 55% in size
#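 First, 250 cells per well were seeded. Next, compound or vehicle (23 nL) was pinned in, plates sat 48 hr at 37 C. Finally Hoechst was added for 40 min before fluorescence scanning.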
# HT1080-NT tox: qHTS for induction of synthetic lethality in tumor cells producing 2HG: qHTS for the HT-1080-NT fibrosarcoma cell line | 360,000 compounds, 1.6% hits | Potency, µM (titrated, usually from 46.1 µM), for inactives: top-dose activity, negative = less viability, hits mostly cytotoxic | HT-1080-NT fibrosarcoma viability, CellTiter-Glo ATP luminescence, 48 h | AID 686970, 2013;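 also: NT is the 2HG producing partner of a matched IDH1 knockdown line; 0% = DMSO-treated cells and -100% = media-only wells without cells; nearly all actives have a fitted effect of over 55% in size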
#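 Toxicity toward the 2HG-producing NT line was scored as %Activity, normalised to DMSO and no-cell wells, from CellTiter-Glo luminescence after 48 hours' treatment.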
# MCF10A rerep: A quantitative high throughput screen for small molecules that induce DNA re-replication in MCF 10a normal breast cells; MCF 10A DNA re-replication, Hoechst nuclear intensity, 48 h; Potency, µM (highest dose often 46.1 µM), for inactives: at the highest dose activity, positive = re-replication, hits mostly activators; 350,000 compounds, 2.9% hits; also: % of control where 0% means no effect; nearly all actives have a fitted effect of over 50% in size
# HT1080 IDH1KD tx: qHTS for induction of synthetic lethality in tumor cells producing 2HG: qHTS for the HT-1080-IDH1KD cell line | HT-1080 IDH1 knockdown viability, ATP luminescence, 48 h | Potency, µM (series often up to 46.1 µM), inactives show at the top dose activity, negative = toxicity, usual class: cytotoxic | 360,000 compounds, 2% hits | AID 686971, 2013;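 also: 0% = DMSO wells and -100% = cell-free medium wells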
#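 CellTiter-Glo luminescence after 48 h compound exposure at 37 degrees C of IDH1-knockdown HT-1080 cells in 5% FBS RPMI. %Activity scaled between DMSO wells and cell-free media wells, with curves fitted and assigned curve classes.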
# KB-V1 MDR tox: qHTS assay for MDR1-selective chemotherapeutics: Primary screen using the drug-selected MDR subline cells KB-V1. 400,000 compounds, 3.4% hits. Potency, µM (highest dose often 46.1 µM), hits mostly cytotoxic. KB-V1 MDR cells viability, CellTiter-Glo, 72 h; also: % is scaled to controls: 0 for no effect and ±100 for the full control effect; nearly all actives have a fitted effect of over 60% in size
#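 Drug-selected KB-V1 cells, grown in DMEM lacking phenol red with 10% FBS, receive compound titrations; after three days at 37 degrees C, surviving cell ATP is quantified by CellTiter-Glo luminescence and responses normalized and curve-fitted.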
# * hit, by the source's call; i = inactive; u = inconclusive; x = no result shown; ! = not confirmed by another sample. Calls follow the shape of the dose curve; as a rule, active = well fitted curve in the direction sought with a large enough effect; inconclusive = small, poorly fitted or top-dose-only effect, or another doubt; inactive = no such curve, though single readings can be large; an effect the other way counts as inactive or inconclusive. Potency is read from the fitted curve at half-maximal effect.
SMILES,KB-3-1 cytotox,SW480 rereplic,HT1080-NT tox,MCF10A rerep,HT1080 IDH1KD tx,KB-V1 MDR tox
Cc1[nH]c2ccccc2c1/C=C/c1nc2ccccc2c(=O)[nH]1,u,16.4µM*,u,23.1µM*,16.4µM*,u
OC(c1ccc(F)c(F)c1)c1nc(-c2cccc(F)c2)cs1 (configuration not stated),i,x,u,x,u,i
CC1CCCN(c2ncnc3c2cnn3-c2ccc(F)cc2)C1 (configuration not stated),i,x,x,x,x,u
COC(=O)c1c(NC(=O)Cc2cccs2)sc(C(=O)NC2CCCCC2)c1C,i,u,1.6%,4.3%,2.7%,i
CC(C)OC(=O)c1cccc(NC(=O)c2ccccc2)c1,i,6.1%,-2.9%,u,-6.3%,11.6µM*
O=C(NCc1ccc2c(c1)OCO2)C1CC(c2cccc(Br)c2)=NO1 (configuration not stated),i,-11.1%,6.1%,11.6µM*,8.8%,i
COc1cc(C)cc2oc(=O)c(CC(=O)NCc3cccc(Cl)c3)c(C)c12,i,x,x,x,x,i
CCCCCCCCCCOC(=O)Cn1c(COc2ccc(OC)cc2)[n+](C)c2ccccc21,20.6µM*!,u,20.6µM*,6.51µM*!,13µM*,i
O=C(NCC1CCCO1)c1ccccc1OCc1ccc(Cl)cc1 (configuration not stated),i,2.7%,9.0%,6.8%,2.6%,3.66µM*
CC(=O)Nc1ccc(OC(C)=O)cc1,x,-5.1%,x,7.1%,x,x
COC(=O)c1ccc(Cl)cc1NC(=O)N1CC(C)Oc2ccccc21 (configuration not stated),i,x,x,x,x,i
S=C1NC2=C(CCCC2=C2SCCCS2)C(c2ccccc2)N1 (configuration not stated),i,3.5%,-0.1%,1.0%,12.0%,i
CN1CCN(CC(O)COC(c2ccc(Cl)cc2)c2ccc(Cl)cc2)CC1 (configuration not stated),i,19.2%,u,20.6µM*,u,i
Cc1ccc(OCC(=O)Nc2cccc(S(=O)(=O)NC3=NCCCCC3)c2)cc1C,i,-7.6%,-0.4%,10.0%,10.1%,i
CCC1(CC)NC(=O)N(CC(=O)OC(C)C(=O)Nc2ccc(S(N)(=O)=O)cc2)C1=O (configuration not stated),i,x,6.5%,x,3.6%,i
Cc1ccc2c(Cl)c(C(=O)NCc3cccnc3)sc2c1,i,0.8%,-2.0%,10.7%,0.8%,14.6µM*
O=C(Nc1ccc(C(F)(F)F)cc1)N1CCN(c2ccnc3cc(Cl)ccc23)CC1,i,u,u,u,29.1µM*,u
COc1cc2c(c(NC(C)=O)c1)N(C(C)=O)CCC2,i,1.8%,-0.6%,-0.5%,6.2%,i
O=C(c1ccco1)N1N=C(c2ccco2)CC1c1ccc(Cl)cc1Cl (configuration not stated),u,u,u,23.1µM*,u,i
CCn1nc(C)c(C(=O)Nc2cc(Oc3cc(C)cc(C)c3)cc([N+](=O)[O-])c2)c1C,18.4µM*,u,u,23.1µM*,u,3.26µM*
CC(C)C(C)NC(=O)COc1ccc(Sc2ccc(OCC(=O)NC(C)C(C)C)cc2)cc1 (configuration not stated),u,4.1%,-0.5%,14.6%,8.8%,2.91µM*
O=Cc1cn(-c2ccccc2)nc1-c1ccc(F)cc1,i,-2.3%,2.3%,1.2%,5.1%,i
COc1ccc(/C=C/C(=O)c2ccc([N+](=O)[O-])o2)cc1,18.4µM*,11.6µM*,u,2.31µM*,18.4µM*,u
O=C(Nc1ccccc1)c1ccc(S(=O)(=O)N2CCCC2)cc1,i,-6.4%,-3.8%,-1.6%,7.9%,i
Cc1ccc2c(c1)cc(C(=O)NCc1ccccc1C)n2C,i,x,x,x,x,i
SMILES,KB-3-1 cytotox,SW480 rereplic,HT1080-NT tox,MCF10A rerep,HT1080 IDH1KD tx,KB-V1 MDR tox
COc1ccccc1-c1cc(C(F)(F)F)nc(S(=O)(=O)CCCC(=O)N2CCOCC2)n1,16.4µM*,u,16.4µM*,3.26µM*,16.4µM*,u
Cc1c(C(=O)NCc2ccoc2)oc2ccc3c(c12)C(=O)CC(C)(C)O3,i,4.5%,0.3%,u,u,18.4µM*
O=C(CSc1nc(-c2ccccc2)nc2c1Cc1ccccc1O2)N1CCCCC1,i,x,x,x,x,i
COc1cc(-c2cc(OC)c(O)c(OC)c2)cc(OC)c1O,u,23.1µM*,-16.0%,u,u,u
Cc1ccc(NC(=O)CN2CCCN(S(=O)(=O)c3ccc(Br)s3)CC2)cc1,i,4.1%,-5.7%,23.7%,-13.0%,4.61µM*
CC(=O)Nc1cccc(NC(=O)CSc2ccc(-c3sc(-c4ccccc4)nc3C)nn2)c1,i,x,x,x,x,i
CN(Cc1ccc(F)cc1)C(=O)c1cccc(S(=O)(=O)N2CCN(c3ccccc3)CC2)c1,u,14.2%,-1.6%,7.4%,-15.6%,u
CCc1nc2ccc(C(=O)Nc3ccc(OC)c(OC)c3)cn2c1N(CC)Cc1cccc(Br)c1,u,x,u,x,16.4µM*,u
COC(=O)c1sccc1NC(=O)CN(C)NS(=O)(=O)c1ccc(F)cc1,i,13µM*,u,u,-27.3%,u
O=C(NC1CCCCC1)C(c1ccc(O)cc1)N(CC1CCCO1)C(=O)C1COc2ccccc2O1 (configuration not stated),i,10.0%,4.61µM*,0.3%,4.61µM*,20.6µM*
CCC1(C)CC(=O)c2c(ccc3oc(C(=O)NCc4ccccc4)c(C)c23)O1 (configuration not stated),i,x,x,x,x,i
CN(Cc1ccccc1)c1nc(N)c([N+](=O)[O-])c(NCc2ccccc2)n1,u,-1.7%,u,u,u,18.4µM*
Cc1cccc(OCC(=O)Nc2cccc(OCc3cc(=O)n4cccc(C)c4n3)c2)c1,i,x,x,x,x,u
CCCNC(=O)C1(C)CCN(CCC(=O)c2ccc(Br)cc2)C1 (configuration not stated),i,x,-20.4%,x,u,i
Cc1ccc(OCc2cc(C(=O)N3CCCC(C)C3)no2)cn1 (configuration not stated),20.6µM*,x,-1.2%,x,-0.9%,u
